We go through 9 molecules from PubChem BioAssay (NCATS).

Records with an inconclusive call do not appear. Active and inactive are the calls of the source. Unless noted, calls follow the shape of the dose curve; as a rule, active = well fitted curve in the direction sought with a large enough effect; inconclusive = small, poorly fitted or top-dose-only effect, or another doubt; inactive = no such curve, though single readings can be large; an effect the other way counts as inactive or inconclusive.

Assay [1] has as its target Lysosomal acid glucosylceramidase (Homo sapiens) (UniProt P04062). Description: Glucocerebrosidase-p2 (AID 348; in the data active = potency below about 10 µM; also: potency is read from the fitted curve at half-maximal effect). The conditions noted are these: purified GBA, blue fluorogenic substrate, 40 min. The method in brief:
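Normal human glucocerebrosidase (0.2 nM) with blue fluorogenic substrate (80 uM final) in citrate/phosphate pH 5.9 with 10mM sodium taurocholate, 0.01% tween-20; 40 min RT, NaOH/glycine stop; fluorescence Ex 365/Em 440; AC50 from a titration from 0.6 nM upwards.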

Assay [2] can be described thus: AP1 Signaling Pathway (AID 357; active = well fitted curve in either direction with a large enough effect, not every such curve was filed as active;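 also: ME-180 reporter cells stimulated with EGF at its EC50 level; % is scaled to controls: 0 for no effect and ±100 for the full control effect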). The conditions noted are these: ME-180 AP-1-bla reporter, EGF-induced, beta-lactamase ratio, 5 h; at 7.69 µM (top of the series) unless noted. The method in brief: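 Beta-lactamase reporter under AP-1 response element, ME-180 background. Stimulus: EC50 EGF. Compound exposure 5 h, 37 °C. Detection: CCF4, 2.5 h RT, 460/530 nm. Values: AC50 from titration.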

The target in assay [3] is Cytochrome P450 1A2 (Homo sapiens) (UniProt P05177). Description: p450-cyp1a2 (AID 410; calls by dose curve; also: potency is read from the fitted curve at half-maximal effect;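 as to activity change, negative = inhibition: -100% = full effect of reference inhibitor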). A digest of the protocol:
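Luminescent demethylation readout: Luciferin-ME (100uM, equal to Km) turned over by 20nM CYP1A2 for 60 min at room temperature after NADPH regeneration addition, following 10 min compound preincubation. Normalization used 57 uM furafylline as full inhibition.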

A short description of assay [4]: NFAT Signaling Pathway (AID 444; active = well fitted curve in either direction with a large enough effect, not every such curve was filed as active;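 also: carbachol stimulus at about its EC50 of 1 µM final; % is scaled to controls: 0 for no effect and ±100 for the full control effect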). The conditions noted are these: Jurkat NFAT-bla M1, carbachol, beta-lactamase ratio, 5 h; at 7.69 µM (top of the series) unless noted. A digest of the protocol: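 Read-out: CCF4 FRET ratio (460 nm/530 nm) after 1 h RT dye loading, used for %activity and AC50 from titration series. Cells: Jurkat NFAT-β-lactamase/M1 line, treated with compound plus 1 uM carbachol for 5 h, 37 °C.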

A short description of assay [5]: Stat Signaling Pathway (AID 446; active = well fitted curve in either direction with a large enough effect, not every such curve was filed as active;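 also: ME-180 cervical cancer cells given 40 pM IL-6 alongside compound; SIE-controlled beta-lactamase reporter measured as 460/530 nm FRET emission ratio; % is scaled to controls: 0 for no effect and ±100 for the full control effect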). The settings on record: ME-180 (cervical carcinoma) SIE beta-lactamase reporter, IL-6 stimulated, 5 h; at 7.69 µM (top of the series) unless noted. A digest of the protocol:
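Compound effects on IL-6-induced STAT reporter activity were measured in ME-180 cells. After overnight culture, cells were co-treated with 40 pM IL-6 for 5 hrs before beta-lactamase substrate loading at room temperature.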

The target in assay [6] is Glucocorticoid receptor (Homo sapiens) (UniProt P04150). Nature of the assay: GR-GFP Redistribution (AID 450;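 active = compounds whose dose series gives a full or clear partial fitted curve of increased nuclear translocation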; also: potency is read from the fitted curve at half-maximal effect). The settings on record: U2OS GR-GFP nuclear translocation, laser cytometry, 2 h.
Sequence of Glucocorticoid receptor (Homo sapiens) (P04150 whole entry, looked up, the tested form may be a part): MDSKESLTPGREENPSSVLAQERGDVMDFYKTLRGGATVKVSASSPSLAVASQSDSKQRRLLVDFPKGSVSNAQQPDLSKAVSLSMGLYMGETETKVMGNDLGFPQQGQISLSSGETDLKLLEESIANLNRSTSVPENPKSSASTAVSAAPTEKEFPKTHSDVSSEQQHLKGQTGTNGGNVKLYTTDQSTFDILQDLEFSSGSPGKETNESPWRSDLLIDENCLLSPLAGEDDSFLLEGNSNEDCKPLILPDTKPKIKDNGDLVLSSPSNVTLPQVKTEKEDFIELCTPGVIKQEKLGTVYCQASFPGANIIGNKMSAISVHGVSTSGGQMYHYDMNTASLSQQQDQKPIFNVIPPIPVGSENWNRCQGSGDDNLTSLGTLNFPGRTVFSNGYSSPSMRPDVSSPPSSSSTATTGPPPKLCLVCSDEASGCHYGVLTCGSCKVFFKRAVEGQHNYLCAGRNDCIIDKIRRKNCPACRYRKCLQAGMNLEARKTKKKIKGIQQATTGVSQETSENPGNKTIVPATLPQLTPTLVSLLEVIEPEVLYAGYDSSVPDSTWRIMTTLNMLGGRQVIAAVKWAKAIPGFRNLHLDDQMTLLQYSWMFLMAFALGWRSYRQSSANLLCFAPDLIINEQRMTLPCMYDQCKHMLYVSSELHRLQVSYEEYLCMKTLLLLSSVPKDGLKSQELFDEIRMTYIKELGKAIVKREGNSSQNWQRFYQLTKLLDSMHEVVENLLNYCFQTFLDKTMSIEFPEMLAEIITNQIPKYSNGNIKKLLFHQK
The target is the same in assay [7]. Description: GR-EFC Redistribution (AID 451; calls by dose curve; also: potency is read from the fitted curve at half-maximal effect). The settings on record: CHO-K1 GR-EFC translocation, beta-gal luminescence, 2 h. The method in brief: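 Translocation of GR-ED fusion to nuclear EA restores b-gal, read by luminescence after 1 h room-temperature detection. Engineered CHO-K1 biosensor cells, 1,000/well, exposed 2 h at 37 C to titrations up to 46 uM final.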

In assay [8] the target is Mitogen-activated protein kinase 10 (Mus musculus) (UniProt Q61831). Description: JNK3 AlphaScreen Assay (AID 530; active = well fitted curve in either direction with a large enough effect, not every such curve was filed as active;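 also: kinase came from lysate of stimulated human HepG2 cells; signal reports phosphorylation of biotinylated GST-cJun 1-79 at Ser73 with 10 µM ATP; % is scaled to controls: 0 for no effect and ±100 for the full control effect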). The method in brief:
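qHTS titrations with 15 min compound pre-incubation before adding ATP (10 uM final). Read-out: AlphaScreen of Ser73-phosphorylated biotin-GST-cJun using HepG2 lysate JNK3 activated by IL-1β and TNFα.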
On the technique in general: Bead proximity is the source of the signal in Alpha formats.

Assay [9] deals with 3',5'-cyclic-AMP phosphodiesterase 4B (Homo sapiens) (UniProt Q07343). Description: qHTS Assay for Inhibitors of PDE-IV (AID 607; active = well fitted activation curve with a large enough effect in the main read-out, with a control signal flat, not every such curve was filed as active; also: % of control where 0% means no effect). The method in brief:
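ACTOne HEK293 cells carry a modified cAMP-gated CNG channel and express endogenous PDE4; plated 1000 cells/well, compounds up to 22.9 uM final. Membrane-potential dye fluorescence (ex 535/em 590) was read; parental cells received 10 uM forskolin + 100 uM RO 20-1724.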
(In general: In qHTS, concentration-response curves come from the screen itself.)

In assay [10] the target is Cytochrome P450 3A4 (Homo sapiens) (UniProt P08684). Description: qHTS Assay for Activators of Cytochrome P450 3A4 (AID 885). Also: nearly all actives have a fitted effect of over 65% in size. A digest of the protocol: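 CYP3A4 activity: Luciferin-PPXE O-dealkylation, 25uM substrate, 200mM KPO4, RT throughout. Read-out is luciferase luminescence; higher values reflect activation.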
Sequence of Cytochrome P450 3A4 (Homo sapiens) (P08684 whole entry, looked up): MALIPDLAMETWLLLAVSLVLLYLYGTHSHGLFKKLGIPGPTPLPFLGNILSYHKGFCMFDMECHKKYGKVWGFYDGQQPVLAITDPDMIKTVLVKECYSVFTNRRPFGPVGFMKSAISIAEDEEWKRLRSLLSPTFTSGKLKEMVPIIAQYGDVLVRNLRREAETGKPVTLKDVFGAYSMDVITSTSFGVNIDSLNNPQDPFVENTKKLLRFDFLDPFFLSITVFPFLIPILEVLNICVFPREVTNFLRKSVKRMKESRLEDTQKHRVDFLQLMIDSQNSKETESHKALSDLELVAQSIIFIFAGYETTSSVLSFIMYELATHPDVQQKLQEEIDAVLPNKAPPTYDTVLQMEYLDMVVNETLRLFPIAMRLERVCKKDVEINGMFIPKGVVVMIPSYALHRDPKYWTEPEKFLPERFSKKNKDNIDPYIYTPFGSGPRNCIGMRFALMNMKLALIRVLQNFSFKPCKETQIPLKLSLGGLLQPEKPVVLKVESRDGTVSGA
A short description of assay [11]: Primary qHTS for small molecule stabilizers of the endoplasmic reticulum resident proteome: Secreted ER Calcium Modulated Protein (SERCaMP) assay (AID 1508630). Also: % is scaled to controls: 0 for no effect and ±100 for the full control effect. A digest of the protocol:
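The SH-SY5Y reporter protocol was run at 3 concentrations up to 38.3 uM (primary) or 11 concentrations (follow-up): 16 h compound, 100 nM thapsigargin for 4 h, then extracellular luciferase luminescence.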

For assay [12], the target named is Rap guanine nucleotide exchange factor 3 (Homo sapiens) (UniProt O95398). Description: Confirmatory qHTS for antagonist of cAMP-regulated guanine nucleotide exchange factor 3 (EPAC1) (AID 1645880).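 Also: plate controls were DMSO only for no effect and full effect of the ATA control for full effect; nearly all actives have a fitted effect of over 55% in size.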 A digest of the protocol:
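Released BODIPY-GDP fluoresces less than Rap1-bound BODIPY-GDP; the signal is followed at 480/540 nm at 5-min intervals over 30 min, after 5 min at room temperature. Reactions contain 100 nM EPAC1, 250 nM RAP1B-BODIPY-GDP and 50 uM GDP; results are normalized to ATA and DMSO.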

The target is the same in assay [13]. Nature of the assay: Confirmatory qHTS for agonist of cAMP-regulated guanine nucleotide exchange factor 3 (EPAC1) (AID 1645881). Also: nearly all actives have a fitted effect of over 75% in size. Also: potency is read from the fitted curve at half-maximal effect.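 As to activation: EPAC1 catalysed release of BODIPY-GDP from Rap1B seen as fluorescence loss; 100% = effect of cAMP agonist control.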
In assay [14] the target is Rap guanine nucleotide exchange factor 4 (Homo sapiens) (UniProt Q8WZA2). Nature of the assay: Confirmatory qHTS for agonist of cAMP-regulated guanine nucleotide exchange factor 4 (EPAC2) (AID 1645884).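 Also: nucleotide exchange releases bodipy-GDP from Rap1 and this lowers its fluorescence; nearly all actives have a fitted effect of over 65% in size.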 Also: potency is read from the fitted curve at half-maximal effect.
Sequence of Rap guanine nucleotide exchange factor 4 (Homo sapiens) (Q8WZA2 whole entry, looked up): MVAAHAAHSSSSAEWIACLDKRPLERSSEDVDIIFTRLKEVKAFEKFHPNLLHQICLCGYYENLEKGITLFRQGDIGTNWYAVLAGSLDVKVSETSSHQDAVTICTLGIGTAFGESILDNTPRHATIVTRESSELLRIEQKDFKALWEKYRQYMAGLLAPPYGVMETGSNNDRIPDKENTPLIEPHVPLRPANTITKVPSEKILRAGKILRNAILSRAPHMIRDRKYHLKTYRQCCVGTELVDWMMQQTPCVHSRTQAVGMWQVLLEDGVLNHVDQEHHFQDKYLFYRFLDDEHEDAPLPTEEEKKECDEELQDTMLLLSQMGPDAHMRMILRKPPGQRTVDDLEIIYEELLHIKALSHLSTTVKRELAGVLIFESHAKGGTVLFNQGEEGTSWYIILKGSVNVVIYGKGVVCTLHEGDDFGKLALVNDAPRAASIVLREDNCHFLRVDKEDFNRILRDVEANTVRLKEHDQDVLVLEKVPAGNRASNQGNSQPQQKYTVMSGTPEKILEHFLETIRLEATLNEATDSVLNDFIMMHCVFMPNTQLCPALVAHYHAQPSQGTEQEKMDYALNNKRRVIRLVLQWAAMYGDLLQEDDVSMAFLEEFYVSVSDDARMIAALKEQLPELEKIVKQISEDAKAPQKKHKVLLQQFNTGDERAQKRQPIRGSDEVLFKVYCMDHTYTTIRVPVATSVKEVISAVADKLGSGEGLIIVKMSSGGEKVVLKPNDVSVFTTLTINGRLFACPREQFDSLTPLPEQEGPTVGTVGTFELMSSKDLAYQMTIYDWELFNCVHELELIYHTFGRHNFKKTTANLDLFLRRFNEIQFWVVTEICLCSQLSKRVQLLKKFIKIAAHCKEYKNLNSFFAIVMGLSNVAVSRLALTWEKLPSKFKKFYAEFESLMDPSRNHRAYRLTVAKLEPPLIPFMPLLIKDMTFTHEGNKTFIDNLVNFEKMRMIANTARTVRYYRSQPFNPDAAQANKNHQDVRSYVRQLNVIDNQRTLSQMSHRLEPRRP
Assay [15] shares this target. Description: Confirmatory qHTS for antagonist of cAMP-regulated guanine nucleotide exchange factor 4 (EPAC2) (AID 1645885). Also: % is scaled to controls: 0 for no effect and ±100 for the full control effect; nearly all actives have a fitted effect of over 25% in size.
Assay [16] deals with Dual specificity protein kinase CLK4 (Homo sapiens) (UniProt Q9HAZ1). Nature of the assay: qHTS Assay for Inhibitors of CDC-like Kinase 4 (ADP-FP Assay) (AID 1795).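 Also: recombinant human CLK4 phosphorylating RS repeat peptide at 1 µM ATP; % is scaled to controls: 0 for no effect and ±100 for the full control effect; nearly all actives have a fitted effect of over 60% in size.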 A digest of the protocol: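 Kinase activity was measured as ADP production using Transcreener orange tracer (4 nM) and ADP antibody (1 ug/mL) fluorescence polarization, with ADP calculated from a calibration curve. The 1 h reaction contained 6.25 nM Clk4, 1 uM ATP and 100 uM RS peptide at pH 7.5 with Mg2+.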

In assay [17] the target is Ubiquitin carboxyl-terminal hydrolase 1 (Homo sapiens) (UniProt O94782). Description: Inhibitors of USP1/UAF1: Pilot qHTS (AID 504865). Also: nearly all actives have a fitted effect of over 35% in size. Also: potency is read from the fitted curve at half-maximal effect. A digest of the protocol:
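Deubiquitinase activity followed as kinetic rhodamine fluorescence release from 150 nM Ub-Rho. 1 nM USP1/UAF1 with compound, after 15 min room-temperature preincubation, in HEPES pH 7.8 buffer containing TCEP, EDTA, BSA and Tween-20.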

A short description of assay [18]: qHTS Assay for Lipid Storage Modulators (AID 1519; calls by dose curve). The settings on record: Drosophila S3 cells, BODIPY lipid droplet/cell ratio, laser cytometry, cells loaded with oleic acid; for activity change, negative = inhibition: at 57.5 µM (top of the series). The method in brief:
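Cells seeded at 5,000 per well were treated with compounds over a concentration series and loaded with oleic acid (400 uM, as added). Lipid droplet fluorescence (488 nm excitation, 500-530 nm channel) was read by laser-scanning cytometry and normalized to 20 uM Triacsin C.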

The target of assay [19] is Cytochrome P450 3A4 (Homo sapiens) (UniProt P08684). Nature of the assay: qHTS Assay for Inhibitors and Substrates of Cytochrome P450 3A4 (AID 884). Also: nearly all actives have a fitted effect of over 50% in size. Also: potency is read from the fitted curve at half-maximal effect. A digest of the protocol: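 Luminescent readout of luciferin produced by CYP3A4 (20 nM) dealkylation of Luciferin-PPXE, 25 uM (its KM). NADPH-driven reaction ran 60 min at RT after 10 min compound preincubation; data scaled to 57 uM ketoconazole as 100% inhibition.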

Assay [20] in a line: Confirmation and Secondary Assay for Modulators of Hemoglobin Beta Chain Splicing at IVS2 654 locus (AID 910).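 Also: HeLa cells stably carrying EGFP split by mutant beta-globin IVS2-654 intron; per-well total GFP intensity by laser scanning cytometry after 2-day treatment; % of control where 0% means no effect.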 A digest of the protocol: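 Readout: per-well total peak green fluorescence (488 nm ex, 500–520 nm em) from objects 5–250 µm, reflecting correct splicing of an EGFP-654 reporter. Compounds were applied for 2 days at 37 °C to overnight-plated HeLa EGFP-654 cells; controls were DMSO and 500 nM IVS2-654 PNA.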

Setting [21] is: measured here: cell count channel max response.
Setting [22] is: measured here: lipid channel max response.

Sequence of Lysosomal acid glucosylceramidase (Homo sapiens) (P04062 whole entry, looked up): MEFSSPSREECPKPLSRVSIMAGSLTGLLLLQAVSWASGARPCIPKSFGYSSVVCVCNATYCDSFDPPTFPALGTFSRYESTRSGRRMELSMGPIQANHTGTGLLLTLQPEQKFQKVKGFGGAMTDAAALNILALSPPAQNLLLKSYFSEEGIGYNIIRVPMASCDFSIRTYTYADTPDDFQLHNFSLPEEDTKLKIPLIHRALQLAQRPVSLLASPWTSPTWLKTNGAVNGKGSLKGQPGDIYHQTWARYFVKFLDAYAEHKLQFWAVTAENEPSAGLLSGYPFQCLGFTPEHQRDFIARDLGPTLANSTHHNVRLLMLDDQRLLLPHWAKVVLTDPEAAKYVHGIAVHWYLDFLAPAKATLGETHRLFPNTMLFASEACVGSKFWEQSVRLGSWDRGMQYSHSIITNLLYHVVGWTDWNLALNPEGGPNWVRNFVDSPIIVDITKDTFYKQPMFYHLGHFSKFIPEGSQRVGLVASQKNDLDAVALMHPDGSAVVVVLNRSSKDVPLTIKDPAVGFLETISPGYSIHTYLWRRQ
Sequence of Rap guanine nucleotide exchange factor 3 (Homo sapiens) (O95398 whole entry, looked up): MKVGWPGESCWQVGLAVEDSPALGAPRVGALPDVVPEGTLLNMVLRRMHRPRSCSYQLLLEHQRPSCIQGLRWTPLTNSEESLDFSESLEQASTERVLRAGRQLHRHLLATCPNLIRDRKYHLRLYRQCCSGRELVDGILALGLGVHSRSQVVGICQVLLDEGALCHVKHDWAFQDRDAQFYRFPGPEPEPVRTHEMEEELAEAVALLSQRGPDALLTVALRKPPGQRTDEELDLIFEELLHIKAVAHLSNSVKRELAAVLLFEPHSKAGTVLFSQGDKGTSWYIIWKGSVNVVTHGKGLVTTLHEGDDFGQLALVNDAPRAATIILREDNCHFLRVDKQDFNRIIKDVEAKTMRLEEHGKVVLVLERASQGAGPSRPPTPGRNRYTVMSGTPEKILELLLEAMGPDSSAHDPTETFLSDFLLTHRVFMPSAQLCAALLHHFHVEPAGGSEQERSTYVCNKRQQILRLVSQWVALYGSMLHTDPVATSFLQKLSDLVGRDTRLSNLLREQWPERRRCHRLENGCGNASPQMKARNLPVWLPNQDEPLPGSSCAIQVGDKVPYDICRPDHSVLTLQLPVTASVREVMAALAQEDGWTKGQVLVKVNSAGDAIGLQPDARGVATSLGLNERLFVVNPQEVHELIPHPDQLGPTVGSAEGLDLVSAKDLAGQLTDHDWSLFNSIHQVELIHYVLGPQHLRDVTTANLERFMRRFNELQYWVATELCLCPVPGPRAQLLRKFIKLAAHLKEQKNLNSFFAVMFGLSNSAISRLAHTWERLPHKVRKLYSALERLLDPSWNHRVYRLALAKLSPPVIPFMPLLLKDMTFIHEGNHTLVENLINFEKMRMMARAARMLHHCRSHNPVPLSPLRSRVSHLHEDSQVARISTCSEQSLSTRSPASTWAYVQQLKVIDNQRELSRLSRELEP
Sequence of Cytochrome P450 1A2 (Homo sapiens) (P05177 whole entry, looked up): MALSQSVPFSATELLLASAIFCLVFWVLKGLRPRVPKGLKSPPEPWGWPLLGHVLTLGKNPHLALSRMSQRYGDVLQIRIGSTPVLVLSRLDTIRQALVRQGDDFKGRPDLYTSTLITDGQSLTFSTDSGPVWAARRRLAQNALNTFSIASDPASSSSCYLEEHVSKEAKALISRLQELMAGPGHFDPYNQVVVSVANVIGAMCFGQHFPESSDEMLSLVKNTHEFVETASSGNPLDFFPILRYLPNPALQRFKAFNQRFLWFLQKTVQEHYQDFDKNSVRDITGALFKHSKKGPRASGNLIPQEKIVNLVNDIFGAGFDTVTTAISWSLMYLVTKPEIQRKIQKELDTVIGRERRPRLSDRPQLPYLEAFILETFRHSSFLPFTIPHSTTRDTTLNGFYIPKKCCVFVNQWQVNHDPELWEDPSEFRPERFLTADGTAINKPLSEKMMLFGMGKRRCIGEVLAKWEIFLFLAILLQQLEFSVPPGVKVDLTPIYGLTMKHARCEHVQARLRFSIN
Sequence of 3',5'-cyclic-AMP phosphodiesterase 4B (Homo sapiens) (Q07343 whole entry, looked up): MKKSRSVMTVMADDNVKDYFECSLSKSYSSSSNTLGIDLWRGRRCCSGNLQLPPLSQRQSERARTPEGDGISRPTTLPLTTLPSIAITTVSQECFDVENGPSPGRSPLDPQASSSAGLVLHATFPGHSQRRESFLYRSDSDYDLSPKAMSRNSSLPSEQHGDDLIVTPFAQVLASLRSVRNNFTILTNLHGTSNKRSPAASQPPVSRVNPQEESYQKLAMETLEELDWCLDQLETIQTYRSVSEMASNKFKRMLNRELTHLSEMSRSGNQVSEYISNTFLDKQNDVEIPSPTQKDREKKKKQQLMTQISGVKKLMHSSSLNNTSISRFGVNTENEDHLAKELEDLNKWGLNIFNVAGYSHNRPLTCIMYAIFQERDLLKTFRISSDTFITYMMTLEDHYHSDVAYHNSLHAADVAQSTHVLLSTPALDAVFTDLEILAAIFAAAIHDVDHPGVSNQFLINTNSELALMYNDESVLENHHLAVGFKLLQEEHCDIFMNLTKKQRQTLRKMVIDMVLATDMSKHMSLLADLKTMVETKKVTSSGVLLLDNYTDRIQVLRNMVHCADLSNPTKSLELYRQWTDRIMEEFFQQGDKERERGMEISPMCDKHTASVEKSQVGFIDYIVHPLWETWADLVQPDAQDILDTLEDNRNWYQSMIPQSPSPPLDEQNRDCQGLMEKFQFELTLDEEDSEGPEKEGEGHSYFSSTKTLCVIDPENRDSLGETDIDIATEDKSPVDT

Take `COCCn1c(=O)c(-c2ccc(OC)cc2)nc2cnc(Nc3cccc(OC)c3)nc21`: the Potency in assay [1] is > 11.4 µM (inactive); in assay [3] it was 10 µM (active); in assay [6] it was > 9.22 µM (inactive); in [7], > 46 µM (inactive); in assay [13], 70.6 µM (active); in assay [14] it was 70.6 µM (active). In addition, the results for the activity change, negative = inhibition in [2] and in assay [4] were -2.99% (inactive) and -5.57% (inactive), respectively. Besides, in assay [5], the activity, negative = inhibition is 3.6% (inactive). The Potency entry in assay [8], in assay [9], in [10], in [12] and in assay [15] was “inactive” each time. Also, the outcome in assay [11] was inactive.
Turning to `COc1ccc(-n2c(=O)c(-c3ccc(Cl)cc3)nc3cnc(N(C)C)nc32)cc1`, the Potency in [1] is > 11.4 µM (inactive); in assay [3] it was 10 µM (active); in assay [6] it was > 9.22 µM (inactive); in assay [7], > 46 µM (inactive). The Potency result in assay [8], in assay [16], in [17], in assay [12], in assay [13] and in [14] was “inactive” each time. The Potency result in assay [15] is “inactive”. Besides, the outcome in [11] was inactive.
In the case of `O=C(c1ccncc1)N1CCC2(CC1)CCN(c1ccc(-c3ccccc3)cc1)CC2`, the activity change, negative = inhibition in assay [2] is -18.3% (inactive); in assay [4], 14.4% (inactive); in assay [18], 0.379% (inactive). For the same molecule, the activity, negative = inhibition in assay [5] was -9.73% (inactive). Besides, in assay [7], the Potency is > 46 µM (inactive). The Potency result in assay [8] and in assay [9] was “inactive” in each case. Further, the max response in assay [18] (setting [21]) is -2.77%; in assay [18] (setting [22]) it was 2.35%. Moreover, in assay [11], the outcome was inactive.
In the case of `COc1cccc(Nc2ncc3nc(-c4cc(F)cc(F)c4)c(=O)n(C4CC4)c3n2)c1`, the Potency in assay [1] is > 11.4 µM (inactive); in assay [3], 6.31 µM (active); in assay [6] it was > 9.22 µM (inactive); in [7] it was > 46 µM (inactive). In addition, the activity change, negative = inhibition was -13.3% (inactive) in assay [2] and -29.9% (inactive) in assay [4]. Further, the activity, negative = inhibition in assay [5] was -7.32% (inactive). Further, the Potency result in assay [8], in assay [9], in assay [12], in assay [13], in assay [14] and in assay [15] was “inactive” in each case. Moreover, the result in [11] was inactive.
For the molecule `CC(=O)N1CCC[C@@]2(CCN(C(=O)Nc3cccc(C#N)c3)C2)C1`, the values for the activity change, negative = inhibition in [2], in assay [4] and in [18] were -7.34% (inactive), 23.9% (inactive) and 2.15% (inactive), respectively. Moreover, the activity, negative = inhibition in assay [5] is 7.98% (inactive). In assay [7], the Potency was > 46 µM (inactive). The Potency result in assay [8] is “inactive”. Moreover, the values for the max response in assay [18] (setting [21]) and in assay [18] (setting [22]) were -7.31% and -0.637%, respectively. The outcome in assay [11] was inactive.
Regarding `Cc1cc(OC(=O)c2c(C)cc(O)cc2O)cc(O)c1C(=O)O`, the Potency in assay [19] was 12.6 µM (active). Further, the Potency entry in [10], in [20] and in assay [17] was “inactive” each time. In addition, the activity change, negative = inhibition in assay [18] was 8.43% (inactive). Also, the max response in assay [18] (setting [21]) was found to be 13%; in assay [18] (setting [22]) it was 23.1%. The outcome in assay [11] was inactive.
Turning to `Cn1cccc1C(=O)N1CCC2(CCCN(c3ccncc3)C2)CC1`, the activity change, negative = inhibition in assay [2] was 11.9% (inactive); in [18], 5.74% (inactive). In addition, in assay [5], the activity, negative = inhibition was 0.921% (inactive). In assay [7], the Potency is > 46 µM (inactive). The Potency entry in [8] and in assay [9] was “inactive” each time. Further, the figures for the max response in assay [18] (setting [21]) and in [18] (setting [22]) were 8.08% and 18.3%, respectively. The outcome in assay [11] was inactive.
In the case of `CCCCCCCCCCCCCC(=O)O[C@H](CC(=O)O)C[N+](C)(C)C`, the Potency entry in assay [3], in [8] and in assay [9] was “inactive” each time. The Potency was > 46 µM (inactive) in [6], > 46 µM (inactive) in assay [7] and 79.4 µM (active) in assay [17]. Further, the activity change, negative = inhibition in [18] was 3.49% (inactive). Besides, the figures for the max response in [18] (setting [21]) and in [18] (setting [22]) were -5.36% and -2.97%, respectively. Also, in [11], the result was inactive.
`OC[C@H]1O[C@@H](n2cnc3c(NCc4ccco4)ncnc32)[C@H](O)[C@@H]1O`: the Potency result in assay [19] is “inactive”. Further, in assay [18], the activity change, negative = inhibition is -9.06% (inactive). For the same molecule, the max response in assay [18] (setting [21]) was -12.6%; in assay [18] (setting [22]), -19.8%. In addition, the outcome in assay [11] was inactive.
